Drawing on PubChem BioAssay (NCI), this text covers growth for eleven molecules.

About 83,000 compounds went through this panel and 20% of them were active in at least one assay; those are over-represented in the sample as a whole.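 48-hour exposure, single concentration, 96-well plates; percent growth endpoint where 0 means no net growth. Active: below 10.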 Unmarked numbers belong to inactive results. Active and inactive are the calls of the source.

Among the test systems are NCI-H23 lung; NCI-H226 lung; NCI-H322M lung; HOP-62 NSCLC; NCI-H460 lung; HOP-92 NSCLC; NCI-H522 lung; A549/ATCC NSCLC; 786-0 renal; COLO 205 colon.
Holding throughout (test): NCI-60 one-dose screen, 48 h (100 = growth as untreated, 0 = no growth, -100 = all killed)
What all share (conditions): 10 µM unless noted

Turning to `Cn1nc(N)c2cc([C@@H]3Nc4ccc5[nH]ncc5c4[C@H]4C5CCC(C5)[C@@H]34)ccc21` (stereo not given in full), the growth in the test with NCI-H23 lung is 26.9%; with NCI-H226 lung it was 30.6%; in the test on NCI-H322M lung, 48.9%; in the test on HOP-62 NSCLC, 46.9%; in the test with NCI-H460 lung, 2.68% (active); in the test on HOP-92 NSCLC, 105%. Besides, the growth is 17.9% in the test with NCI-H522 lung, 28.5% in the test on A549/ATCC NSCLC, 34.7% with 786-0 renal and 2.47% (active) in the test with COLO 205 colon.
Take `O=C(Nc1ccccc1Cl)c1ccc(NC2=C(Cl)C(=O)N(C3CCCCC3)C2=O)cc1`: the growth was -24.1% [30 µM] (active) in the test with NCI-H23 lung; 97.1% [30 µM] with NCI-H226 lung; 16.2% [30 µM] with NCI-H322M lung; 88.4% [30 µM] with HOP-62 NSCLC; 32.8% [30 µM] in the test on NCI-H460 lung; -16.8% [30 µM] (active) with HOP-92 NSCLC. In addition, the growth in the test with NCI-H522 lung is 70.3% [30 µM]; with A549/ATCC NSCLC, 94% [30 µM]; with 786-0 renal it was 69.9% [30 µM]; with COLO 205 colon, 66.6% [30 µM].
`COc1cccc(/C=C2\Oc3cc(OCCN4CCCC4)ccc3C2=O)c1`: the growth with NCI-H23 lung is 92.2%; in the test with NCI-H226 lung it was 99.2%; with NCI-H322M lung, 92.7%; in the test on HOP-62 NSCLC, 96.3%; in the test with NCI-H460 lung, 93.8%; in the test on HOP-92 NSCLC, 69.6%. The growth was 94.5% in the test on NCI-H522 lung, 99% with A549/ATCC NSCLC, 95.8% in the test with 786-0 renal and 93.8% in the test with COLO 205 colon.
`C=CCSSc1ncnc2c1ncn2C1OC(CO)C(O)C1O` (stereo not given): the growth with NCI-H23 lung is 39.7%; in the test with NCI-H226 lung, 65%; in the test with NCI-H322M lung, 33.6%; in the test with HOP-62 NSCLC, 19.8%; with NCI-H460 lung, 43.3%; in the test with HOP-92 NSCLC, 28.2%. Also, the growth was 11.3% with NCI-H522 lung, 79.7% with A549/ATCC NSCLC, 14.6% with 786-0 renal and 25.6% with COLO 205 colon.
With `C=C(C)[C@@H]1CC[C@]2(C(N)=O)CC[C@]3(C)[C@H](CC[C@@H]4[C@@]5(C)C/C(=C/c6ccco6)C(=O)C(C)(C)[C@@H]5CC[C@]43C)[C@@H]12`, the growth in the test on NCI-H23 lung is 98%; with NCI-H226 lung, 95.8%; in the test on NCI-H322M lung it was 98.9%; in the test on HOP-62 NSCLC it was 98.5%; in the test with NCI-H460 lung, 96%; with HOP-92 NSCLC, 103%. Besides, the growth in the test with NCI-H522 lung is 78.8%; with A549/ATCC NSCLC, 86.6%; in the test on 786-0 renal, 95.3%; in the test with COLO 205 colon, 113%.
Turning to `NC1=C(Cl)C(=O)c2ccc(S(N)(=O)=O)cc2C1=O`, the growth with NCI-H23 lung is -49.8% (active); in the test with NCI-H226 lung, -51% (active); in the test on NCI-H322M lung it was -97% (active); with HOP-62 NSCLC it was -68.2% (active); in the test with NCI-H460 lung it was -65.8% (active); in the test on HOP-92 NSCLC, -58.1% (active). The growth is -84.1% (active) with NCI-H522 lung, -53.7% (active) in the test with A549/ATCC NSCLC, -29.8% (active) in the test with 786-0 renal and -90.3% (active) with COLO 205 colon.
Consider `CC[C@@H](C(=O)[C@@H](C)[C@@H](O)[C@H](C)[C@@H]1O[C@@H]([C@@H](CC)C(=O)O)CC[C@@H]1C)[C@H]1OC2(C=C[C@@H](O)[C@]3(CC[C@@](C)([C@H]4CC[C@](O)(CC)[C@H](C)O4)O3)O2)[C@H](C)C[C@@H]1C` (stereo not given in full), for which the growth in the test with NCI-H23 lung was 4.65% (active); with NCI-H226 lung it was 14.1%; with NCI-H322M lung, 24.2%; in the test on HOP-62 NSCLC it was 39.3%; with NCI-H460 lung it was 10%; in the test with HOP-92 NSCLC, -14.8% (active). The growth in the test with NCI-H522 lung is -54.6% (active); in the test with A549/ATCC NSCLC, 11.9%; with 786-0 renal, 3.62% (active); with COLO 205 colon it was 17.1%.
Turning to `O=c1c(F)cn(Cc2ccccc2CCl)c(=O)n1Cc1ccccc1CCl`, the growth is -63.1% (active) in the test on NCI-H23 lung; -22% (active) with NCI-H226 lung; -19.3% (active) in the test with NCI-H322M lung; -51.7% (active) with HOP-62 NSCLC; -75% (active) in the test on NCI-H460 lung; -77.5% (active) in the test on HOP-92 NSCLC. Further, the growth in the test with NCI-H522 lung is -61.6% (active); in the test on A549/ATCC NSCLC, 1.3% (active); in the test on 786-0 renal it was -54.7% (active); with COLO 205 colon, -75.3% (active).
For `COc1ccc(/C=C/c2nc3ccccc3nc2/C=C/c2ccc(OC)cc2)cc1`, the growth with NCI-H23 lung is 93.5%; with NCI-H226 lung, 90.2%; in the test on NCI-H322M lung, 103%; with HOP-62 NSCLC, 104%; in the test with NCI-H460 lung, 100%; in the test with HOP-92 NSCLC, 92.3%. Also, the growth in the test on NCI-H522 lung was 94%; in the test with A549/ATCC NSCLC it was 93.9%; in the test with 786-0 renal it was 88.8%; in the test on COLO 205 colon, 97.4%.
Turning to `O=[N+]([O-])c1ccc2c(c1)Cc1cc(F)ccc1-2`, the growth is 105% in the test with NCI-H23 lung; 99.4% with NCI-H226 lung; 95.6% in the test on NCI-H322M lung; 106% with HOP-62 NSCLC; 106% with NCI-H460 lung; 80.2% in the test on HOP-92 NSCLC. Moreover, the growth in the test on NCI-H522 lung was 104%; in the test on A549/ATCC NSCLC, 88.5%; in the test with 786-0 renal it was 95.4%; in the test with COLO 205 colon, 107%.
As for `COc1cccc(-c2nn(C(C)(C)C)cc2-c2ccnc(NCCCNS(=O)(=O)c3cccc4ccccc34)c2)c1`, the growth was 109% with NCI-H23 lung; 109% in the test with NCI-H226 lung; 111% in the test on NCI-H322M lung; 103% in the test on HOP-62 NSCLC; 104% in the test on NCI-H460 lung; 104% in the test with HOP-92 NSCLC. Moreover, the growth in the test on NCI-H522 lung is 95.6%; with A549/ATCC NSCLC it was 104%; in the test on 786-0 renal, 103%; in the test with COLO 205 colon it was 115%.
